# In PubChem BioAssay (Tox21):
# Results filed as inconclusive are left out. Entries that show only a call come without a potency. Active and inactive are the calls of the source. Unless noted, calls follow the shape of the dose curve; as a rule, active = well fitted curve in the direction sought with a large enough effect in the repeat runs; inconclusive = weak or mixed curves; inactive = no such curve, though single readings can be large; an effect the other way counts as inactive or inconclusive.
# Biological target: Androgen receptor (Homo sapiens) (UniProt P10275)
# Sequence (P10275 whole entry, looked up): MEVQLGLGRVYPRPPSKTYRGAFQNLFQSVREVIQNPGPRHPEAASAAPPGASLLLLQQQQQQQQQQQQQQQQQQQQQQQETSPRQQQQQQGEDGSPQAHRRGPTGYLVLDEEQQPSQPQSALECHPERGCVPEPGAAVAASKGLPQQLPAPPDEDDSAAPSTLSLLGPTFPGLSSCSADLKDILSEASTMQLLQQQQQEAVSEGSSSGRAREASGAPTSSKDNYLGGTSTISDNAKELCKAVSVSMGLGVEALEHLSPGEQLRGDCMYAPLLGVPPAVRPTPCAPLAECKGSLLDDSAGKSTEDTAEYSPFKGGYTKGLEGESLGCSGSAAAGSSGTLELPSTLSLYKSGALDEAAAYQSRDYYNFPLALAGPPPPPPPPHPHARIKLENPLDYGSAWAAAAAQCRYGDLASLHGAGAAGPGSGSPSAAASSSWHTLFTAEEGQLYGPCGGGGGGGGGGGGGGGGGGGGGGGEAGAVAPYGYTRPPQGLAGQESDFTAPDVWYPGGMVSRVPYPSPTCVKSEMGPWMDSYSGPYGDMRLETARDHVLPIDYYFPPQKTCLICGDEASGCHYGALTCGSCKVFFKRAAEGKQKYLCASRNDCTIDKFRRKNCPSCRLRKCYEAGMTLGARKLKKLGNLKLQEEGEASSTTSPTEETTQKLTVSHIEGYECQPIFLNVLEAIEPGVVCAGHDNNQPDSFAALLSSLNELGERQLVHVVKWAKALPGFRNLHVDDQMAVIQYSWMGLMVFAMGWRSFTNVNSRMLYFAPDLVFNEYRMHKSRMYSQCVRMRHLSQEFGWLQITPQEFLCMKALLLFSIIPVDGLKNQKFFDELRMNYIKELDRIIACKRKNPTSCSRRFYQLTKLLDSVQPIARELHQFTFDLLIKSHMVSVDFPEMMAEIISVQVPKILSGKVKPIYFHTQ
# Assay: qHTS assay to identify small molecule antagonists of the androgen receptor (AR) signaling pathway (AID 743035; active = well fitted inhibition curve with a large enough effect in the signal ratio in the repeat runs, not every such curve was filed as active; the % refers to the signal ratio)
# Conditions: HEK293 AR-UAS-bla, R1881-stimulated, beta-lactamase FRET, 16 h; series mostly up to 58.5 µM
# How it was run: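 Antagonist mode: AR-bla HEK293 cells co-treated with test compounds and agonist R1881 for 16 h at 37C, 5% CO2. Beta-lactamase activity read as FRET fluorescence after 2 h room-temperature substrate loading.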
row,SMILES,Potency
1,Cc1ccc(-c2ncc(Cl)cc2-c2ccc(S(C)(=O)=O)cc2)cn1,inactive
2,CCCCS(=O)(=O)N[C@@H](Cc1ccc(OCCCCC2CCNCC2)cc1)C(=O)O,inactive
3,CCCCCCCCCC[N+](C)(C)[O-],inactive

# Biological target: Androgen receptor (Homo sapiens) (UniProt P10275)
# Assay: qHTS assay to identify small molecule agonists of the androgen receptor (AR) signaling pathway using the MDA cell line (AID 743040; also: nearly all actives have a fitted effect of over 20% in size)
# Conditions: MDA-kb2 AR-luc cells, MMTV luciferase, 16 h; series mostly up to 70.3 µM
# How it was run: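 Stable MMTV-luciferase reporter in MDA-kb2 cells; note the promoter carries GR as well as AR response elements. 16 h compound treatment, 37C, 0% CO2; ONE-Glo luminescence endpoint.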
row,SMILES,Potency
1,Cc1ccc(-c2ncc(Cl)cc2-c2ccc(S(C)(=O)=O)cc2)cn1,inactive
2,CO[C@@]1(NC(=O)CSC[C@@H](N)C(=O)O)C(=O)N2C(C(=O)O)=C(CSc3nnnn3C)CS[C@@H]21,inactive
3,CCCCS(=O)(=O)N[C@@H](Cc1ccc(OCCCCC2CCNCC2)cc1)C(=O)O,inactive
4,CCCCCCCCCC[N+](C)(C)[O-],inactive
5,Cc1ccc(C(=O)c2ccc(CC(=O)O)n2C)cc1,inactive

# Test system: not listed separately
# Assay: qHTS assay to identify small molecule antagonists of the androgen receptor (AR) signaling pathway using the MDA cell line - cell viability counter screen (AID 743041; also: nearly all actives have a fitted effect of over 45% in size)
# Conditions: MDA-kb2 viability, CellTiter-Fluor, 16 h, cells co-treated with R1881 androgen agonist; series mostly up to 70.3 µM
# How it was run: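 Using the breast carcinoma line MDA-kb2 AR-luc, test chemicals were co-incubated with R1881 for 16 h; CellTiter-Fluor reagent, added at 15.5 h, provided a fluorescence measure of live cells.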
row,SMILES,Potency
1,Cc1ccc(-c2ncc(Cl)cc2-c2ccc(S(C)(=O)=O)cc2)cn1,inactive
2,CCCc1nn(C)c2c(=O)[nH]c(-c3cc(S(=O)(=O)N4CCN(C)CC4)ccc3OCC)nc12,inactive
3,COc1cccc(OC)c1C(=O)N[C@@H]1C(=O)N2[C@@H]1SC(C)(C)[C@@H]2C(=O)O,inactive
4,CCCCOCCOC(=O)CCCCCCCCC(=O)OCCOCCCC,inactive
5,COc1ccnc(CS(=O)c2nc3cc(OC(F)F)ccc3[nH]2)c1OC (stereo not drawn),inactive
6,C[C@H]1[C@H](NC(=O)/C(=N/OC(C)(C)C(=O)O)c2csc(N)n2)C(=O)N1S(=O)(=O)O (stereo in doubt),inactive
7,CN(C)CCCN(C)CCCN(C)C,inactive
8,CCCCS(=O)(=O)N[C@@H](Cc1ccc(OCCCCC2CCNCC2)cc1)C(=O)O,inactive
9,OCCc1ccccn1,inactive
10,CCCCc1nc(Cl)c(CO)n1Cc1ccc(-c2ccccc2-c2nn[nH]n2)cc1,inactive
11,O=S(=O)(O)c1cccc2ccccc12,inactive
12,C1CCC2(CCCCO2)OC1,inactive
13,CCCCCCCCCC[N+](C)(C)[O-],inactive
14,c1ccc(Cc2ccccc2)cc1,inactive
15,CC1=NS(=O)(=O)c2cc(Cl)ccc2N1,inactive
16,Cc1ccc(C(=O)c2ccc(CC(=O)O)n2C)cc1,inactive
17,Cc1cccc(C)c1NC(=O)CC12CCCN1CCC2,inactive
18,CCCCCCCCCCCCSC,inactive

# Biological target: Androgen receptor (Homo sapiens) (UniProt P10275)
# Assay: qHTS assay to identify small molecule antagonists of the androgen receptor (AR) signaling pathway using the MDA cell line (AID 743042; also: nearly all actives have a fitted effect of over 55% in size)
# Conditions: MDA-kb2 AR-luc, MMTV luciferase, R1881 antagonist, 16 h; series mostly up to 70.3 µM
# How it was run: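 Antagonist mode: compounds plus R1881 agonist added to MDA-kb2 AR-luc cells, incubated 16 h at 37C. Luciferase reporter luminescence quantified, with multiplexed CellTiter-Fluor readout for cell viability.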
row,SMILES,outcome
1,Cc1ccc(-c2ncc(Cl)cc2-c2ccc(S(C)(=O)=O)cc2)cn1,inactive
2,CO[C@@]1(NC(=O)CSC[C@@H](N)C(=O)O)C(=O)N2C(C(=O)O)=C(CSc3nnnn3C)CS[C@@H]21,inactive
3,CCCCS(=O)(=O)N[C@@H](Cc1ccc(OCCCCC2CCNCC2)cc1)C(=O)O,inactive
4,CCCCCCCCCC[N+](C)(C)[O-],inactive
5,Cc1ccc(C(=O)c2ccc(CC(=O)O)n2C)cc1,inactive

# Test system: not listed separately
# Assay: qHTS assay to identify small molecule antagonists of the thyroid receptor (TR) signaling pathway - cell viability counter screen (AID 743064); also: nearly all actives have a fitted effect of over 50% in size
# Conditions: GH3.TRE-Luc viability, CellTiter-Fluor, 24 h; series mostly up to 70.3 µM
# How it was run: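 Plate GH3.TRE-Luc cells; incubate 4 h at 37 °C; add compound, then T3 to 1 nM final; incubate 23.5 h; add CellTiter-Fluor; incubate 30 min at 37 °C, 5% CO2; read fluorescence.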
row,SMILES,Potency
1,Cc1ccc(-c2ncc(Cl)cc2-c2ccc(S(C)(=O)=O)cc2)cn1,inactive
2,CO[C@@]1(NC(=O)CSC[C@@H](N)C(=O)O)C(=O)N2C(C(=O)O)=C(CSc3nnnn3C)CS[C@@H]21,inactive
3,CCCc1nn(C)c2c(=O)[nH]c(-c3cc(S(=O)(=O)N4CCN(C)CC4)ccc3OCC)nc12,inactive
4,CCCCN1C=CN(C)C1,inactive
5,CC(C)[C@H]1CC[C@@H](C)CC1=O,inactive
6,CCN1CCOCC1,inactive
7,COc1ccccc1OCC1CNC(=O)O1 (stereo not drawn),inactive
8,CCCCOCCOC(=O)CCCCCCCCC(=O)OCCOCCCC,inactive
9,COc1ccnc(CS(=O)c2nc3cc(OC(F)F)ccc3[nH]2)c1OC (stereo not drawn),inactive
10,CC[N+](C)(CC)CCOC(=O)C1c2ccccc2Oc2ccccc21,inactive
11,CCOCC(C)O (stereo not drawn),inactive
12,CC12CCC(C(=O)C1=O)C2(C)C (stereo not drawn),inactive
13,CN(C)CCCN(C)CCCN(C)C,inactive
14,CCCCS(=O)(=O)N[C@@H](Cc1ccc(OCCCCC2CCNCC2)cc1)C(=O)O,inactive
15,O=C(O)CNC(=O)c1ccc(CO)o1,inactive
16,C=CCOCC(O)CO (stereo not drawn),inactive
17,CC(C)(CCC(=O)O)C(=O)O,inactive
18,OCCc1ccccn1,inactive
19,CC1(C)[C@@H]2CC[C@@]1(C)[C@H](O)C2,inactive
20,CC(=O)c1ccccc1[N+](=O)[O-],inactive
21,O=S(=O)(O)c1cccc2ccccc12,inactive
22,C1CCC2(CCCCO2)OC1,inactive
23,CCCCCCCCCC[N+](C)(C)[O-],inactive
24,c1ccc(Cc2ccccc2)cc1,inactive
25,Cc1ccc(C(=O)c2ccc(CC(=O)O)n2C)cc1,inactive
26,Cc1cccc(C)c1NC(=O)CC12CCCN1CCC2,inactive
27,Nc1ccccn1,inactive
28,CCCCCCCCCCCCSC,inactive

# Test system: not listed separately
# Assay: qHTS assay to identify small molecule antagonists of the thyroid receptor (TR) signaling pathway (AID 743065); also: nearly all actives have a fitted effect of over 55% in size
# Conditions: GH3.TRE-Luc, T3-stimulated luciferase inhibition, 23.5 h; series mostly up to 70.3 µM
# How it was run: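 Antagonism measured as loss of luciferase signal in GH3 cells stably carrying a TRE-luciferase reporter, co-treated with compound and T3 (1 nM final) for 23.5 h at 37 C. Viability was read in the same well by CellTiter-Fluor.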
row,SMILES,Potency
1,Cc1ccc(-c2ncc(Cl)cc2-c2ccc(S(C)(=O)=O)cc2)cn1,inactive
2,CO[C@@]1(NC(=O)CSC[C@@H](N)C(=O)O)C(=O)N2C(C(=O)O)=C(CSc3nnnn3C)CS[C@@H]21,inactive
3,CCCc1nn(C)c2c(=O)[nH]c(-c3cc(S(=O)(=O)N4CCN(C)CC4)ccc3OCC)nc12,inactive
4,CCCCN1C=CN(C)C1,inactive
5,CCN1CCOCC1,inactive
6,COc1ccccc1OCC1CNC(=O)O1 (stereo not drawn),inactive
7,CCCCOCCOC(=O)CCCCCCCCC(=O)OCCOCCCC,inactive
8,COc1ccnc(CS(=O)c2nc3cc(OC(F)F)ccc3[nH]2)c1OC (stereo not drawn),inactive
9,CC[N+](C)(CC)CCOC(=O)C1c2ccccc2Oc2ccccc21,inactive
10,CC12CCC(C(=O)C1=O)C2(C)C (stereo not drawn),inactive
11,CN(C)CCCN(C)CCCN(C)C,inactive
12,O=C(O)CNC(=O)c1ccc(CO)o1,inactive
13,C=CCOCC(O)CO (stereo not drawn),inactive
14,CC(C)(CCC(=O)O)C(=O)O,inactive
15,OCCc1ccccn1,inactive
16,CC1(C)[C@@H]2CC[C@@]1(C)[C@H](O)C2,inactive
17,CC(=O)c1ccccc1[N+](=O)[O-],inactive
18,O=S(=O)(O)c1cccc2ccccc12,inactive
19,C1CCC2(CCCCO2)OC1,inactive
20,c1ccc(Cc2ccccc2)cc1,inactive
21,Cc1cccc(C)c1NC(=O)CC12CCCN1CCC2,inactive
22,Nc1ccccn1,inactive
23,CCCCCCCCCCCCSC,inactive
24,C[C@@H]1CCC[C@H](C)N1,inactive
